Screen size: about 5,500 compounds; about 2,000 (36%) were called active. About 18% were inconclusive and are not listed. Cut-off read from the data, not from the text of the source: active = normalized growth mostly below about 0.91 (no sharp cut-off); inconclusive = no clear call, values can overlap the other calls; inactive = mostly above about 0.92. This is one part of the list.
Assay: chemical genetic growth profiling, strain panel (AID 1159580);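 note: tested at 20 µM; growth read once vehicle control cultures reached saturation at 30 °C; 1 = growth at the plate median or of vehicle wells; lower values mean less growth of the strain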
Conditions: growth OD

Measured: normalized growth

COc1cc2cc[n+]3cc4c(OC)c(OC)ccc4cc3c2cc1OC
inactive: S. cerevisiae deletion strains, locus YJR075W, strain HOC1, stronger effect = lower value 0.979 | S. cerevisiae deletion strains, locus YKL009W, strain mrt4, stronger effect = lower value 0.965 | S. cerevisiae deletion strains, locus YKL068W, stronger effect = lower value 0.963 | S. cerevisiae deletion strains, locus YKL085W, strain MDH1 (second series), stronger effect = lower value 0.992 | S. cerevisiae deletion strains, locus YKL085W, strain MDH1, stronger effect = lower value 0.992 | S. cerevisiae deletion strains, locus YKL160W, strain elf1, stronger effect = lower value 0.976 | S. cerevisiae deletion strains, locus YKL190W, strain CNB1, stronger effect = lower value 0.982 | S. cerevisiae deletion strains, locus YKR001C, strain vps1, stronger effect = lower value 0.99 | S. cerevisiae deletion strains, locus YKR026C, strain gcn3, stronger effect = lower value 0.985 | S. cerevisiae deletion strains, locus YKR091W, strain srl3, stronger effect = lower value 0.976 | S. cerevisiae deletion strains, locus YLL001W, strain dnm1, stronger effect = lower value 0.965 | S. cerevisiae deletion strains, locus YLL026W, stronger effect = lower value 0.97 | S. cerevisiae deletion strains, locus YLL041C, strain sdh2, stronger effect = lower value 0.99 | S. cerevisiae deletion strains, locus YLR027C, strain aat2, stronger effect = lower value 0.962 | S. cerevisiae deletion strains, locus YLR039C, strain RIC1, stronger effect = lower value 0.938 | S. cerevisiae deletion strains, locus YLR058C, strain SHM2, stronger effect = lower value 0.985 | S. cerevisiae deletion strains, locus YLR102C, strain apc9, stronger effect = lower value 0.959 | S. cerevisiae deletion strains, locus YLR113W, strain HOG1, stronger effect = lower value 1.02 | S. cerevisiae deletion strains, locus YLR221C, strain rsa3, stronger effect = lower value 0.968 | S. cerevisiae deletion strains, locus YLR258W, strain gsy2, stronger effect = lower value 0.993 | S. cerevisiae deletion strains, locus YLR262C, strain YPT6 (second series), stronger effect = lower value 1.01 | S. cerevisiae deletion strains, locus YLR262C, strain YPT6, stronger effect = lower value 0.926 | S. cerevisiae deletion strains, locus YLR268W, strain sec22, stronger effect = lower value 1 | S. cerevisiae deletion strains, locus YLR320W, strain mms22, stronger effect = lower value 0.979 | S. cerevisiae deletion strains, locus YLR330W, strain CHS5, stronger effect = lower value 0.977 | S. cerevisiae deletion strains, locus YLR342W, strain FKS1 (second series), stronger effect = lower value 0.96 | S. cerevisiae deletion strains, locus YLR342W, strain FKS1, stronger effect = lower value 0.981 | S. cerevisiae deletion strains, locus YLR357W, strain rsc2, stronger effect = lower value 0.95 | S. cerevisiae deletion strains, locus YLR370C, strain arc18, stronger effect = lower value 0.981 | S. cerevisiae deletion strains, locus YLR371W, strain rom2, stronger effect = lower value 0.952 | S. cerevisiae deletion strains, locus YLR384C, strain iki3, stronger effect = lower value 0.977 | S. cerevisiae deletion strains, locus YLR418C, strain cdc73, stronger effect = lower value 1 | S. cerevisiae deletion strains, locus YML016C, strain PPZ1, stronger effect = lower value 0.985 | S. cerevisiae deletion strains, locus YML032C, strain rad52, stronger effect = lower value 0.955 | S. cerevisiae deletion strains, locus YML120C, strain ndi1, stronger effect = lower value 0.978 | S. cerevisiae deletion strains, locus YML124C, strain tub3, stronger effect = lower value 0.985 | S. cerevisiae deletion strains, locus YMR058W, strain fet3, stronger effect = lower value 0.973 | S. cerevisiae deletion strains, locus YMR078C, strain ctf18, stronger effect = lower value 0.986 | S. cerevisiae deletion strains, locus YMR125W, strain sto1, stronger effect = lower value 0.938 | S. cerevisiae deletion strains, locus YMR129W, stronger effect = lower value 0.987 | S. cerevisiae deletion strains, locus YMR205C, strain PFK2, stronger effect = lower value 0.961 | S. cerevisiae deletion strains, locus YMR223W, strain ubp8, stronger effect = lower value 0.97 | S. cerevisiae deletion strains, locus YMR231W, strain pep5, stronger effect = lower value 0.988 | S. cerevisiae deletion strains, locus YMR263W, strain SAP30, stronger effect = lower value 0.988 | S. cerevisiae deletion strains, locus YMR307W, strain GAS1, stronger effect = lower value 1.1 | S. cerevisiae deletion strains, locus YNL067W, strain RPL9B, stronger effect = lower value 0.982 | S. cerevisiae deletion strains, locus YNL071W, strain lat1, stronger effect = lower value 0.988 | S. cerevisiae deletion strains, locus YNL128W, strain TEP1, stronger effect = lower value 0.995 | S. cerevisiae deletion strains, locus YNL153C, strain GIM3, stronger effect = lower value 0.999 | S. cerevisiae deletion strains, locus YNL183C, strain NPR1, stronger effect = lower value 0.95 | S. cerevisiae deletion strains, locus YNL209W, strain ssb2, stronger effect = lower value 0.982 | S. cerevisiae deletion strains, locus YNL233W, strain BNI4, stronger effect = lower value 1 | S. cerevisiae deletion strains, locus YNL248C, strain rpa49, stronger effect = lower value 0.968 | S. cerevisiae deletion strains, locus YNL250W, strain rad50, stronger effect = lower value 0.968 | S. cerevisiae deletion strains, locus YNL271C, strain bni1, stronger effect = lower value 0.975 | S. cerevisiae deletion strains, locus YNL298W, strain CLA4, stronger effect = lower value 0.984 | S. cerevisiae deletion strains, locus YNL307C, strain MCK1, stronger effect = lower value 0.985 | S. cerevisiae deletion strains, locus YNL322C, strain KRE1 (second series), stronger effect = lower value 0.959 | S. cerevisiae deletion strains, locus YNL322C, strain KRE1, stronger effect = lower value 0.98 | S. cerevisiae deletion strains, locus YNR049C, strain mso1, stronger effect = lower value 0.972 | S. cerevisiae deletion strains, locus YNR052C, strain pop2, stronger effect = lower value 0.98 | S. cerevisiae deletion strains, locus YOL006C, strain TOP1, stronger effect = lower value 1.02 | S. cerevisiae deletion strains, locus YOL012C, strain htz1 0.901 | S. cerevisiae deletion strains, locus YOL147C, strain pex11, stronger effect = lower value 0.988 | S. cerevisiae deletion strains, locus YOR001W, strain rrp6, stronger effect = lower value 0.987 | S. cerevisiae deletion strains, locus YOR061W, strain CKA2, stronger effect = lower value 0.98 | S. cerevisiae deletion strains, locus YOR069W, strain VPS5, stronger effect = lower value 0.993 | S. cerevisiae deletion strains, locus YOR070C, strain gyp1, stronger effect = lower value 0.984 | S. cerevisiae deletion strains, locus YOR080W, strain dia2, stronger effect = lower value 0.965 | S. cerevisiae deletion strains, locus YOR083W, strain WHI5, stronger effect = lower value 0.964 | S. cerevisiae deletion strains, locus YOR106W, strain vam3, stronger effect = lower value 0.998 | S. cerevisiae deletion strains, locus YOR136W, strain idh2, stronger effect = lower value 0.986 | S. cerevisiae deletion strains, locus YOR144C, strain elg1, stronger effect = lower value 0.983 | S. cerevisiae deletion strains, locus YOR184W, strain ser1, stronger effect = lower value 0.933 | S. cerevisiae deletion strains, locus YOR231W, strain MKK1, stronger effect = lower value 1.03 | S. cerevisiae deletion strains, locus YOR265W, strain rbl2, stronger effect = lower value 0.989 | S. cerevisiae deletion strains, locus YOR270C, strain vph1, stronger effect = lower value 0.937 | S. cerevisiae deletion strains, locus YOR290C, strain snf2, stronger effect = lower value 0.946 | S. cerevisiae deletion strains, locus YOR316C, strain cot1, stronger effect = lower value 0.988 | S. cerevisiae deletion strains, locus YPL051W, strain arl3, stronger effect = lower value 0.997 | S. cerevisiae deletion strains, locus YPL055C, strain LGE1, stronger effect = lower value 0.984 | S. cerevisiae deletion strains, locus YPL078C, strain atp4, stronger effect = lower value 0.986 | S. cerevisiae deletion strains, locus YPL106C, strain sse1, stronger effect = lower value 0.953 | S. cerevisiae deletion strains, locus YPL240C, strain hsp82, stronger effect = lower value 0.982 | S. cerevisiae deletion strains, locus YPL256C, strain CLN2, stronger effect = lower value 1.03 | S. cerevisiae deletion strains, locus YPR119W, strain clb2, stronger effect = lower value 0.979 | S. cerevisiae deletion strains, locus YPR141C, strain kar3, stronger effect = lower value 0.988 | S. cerevisiae deletion strains, locus YPR163C, strain tif3, stronger effect = lower value 0.988 | S. cerevisiae deletion strains, locus YPR167C, strain met16, stronger effect = lower value 0.984 | S. cerevisiae deletion strains, strain wtn01, stronger effect = lower value 0.971 | S. cerevisiae strains, strain wild type, stronger effect = lower value 0.985

Reference: PubChem BioAssay AID1159580 (chemical genetic matrix, 2015)
